# Assay results published in PubChem BioAssay AID798 (PCMD, 2007).
# In all, about 220,000 compounds went through this assay and about 300 (0.14%) were called active. Shown is part of a subset that was picked to be rich in actives. Values without a mark were called inactive.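 How the source made its calls: active means inhibition of at least 40%; inactive means inhibition below 40%.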
# Target: Coagulation factor XI (Homo sapiens) (UniProt P03951)
# Experiment: factor XIa enzyme inhibition, large library – biochemical, 1536-well, primary screen (AID 798);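 further: fluorescence of freed AMC excited at 355 nm; 0% = enzyme without compound and 100% = no enzyme blank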
# Settings: purified FXIa, Boc-Glu-Ala-Arg-AMC fluorogenic substrate; at 5 µM; stronger effect = higher value
# Chain of Coagulation factor XI (Homo sapiens) (P03951 19-387 limits assumed): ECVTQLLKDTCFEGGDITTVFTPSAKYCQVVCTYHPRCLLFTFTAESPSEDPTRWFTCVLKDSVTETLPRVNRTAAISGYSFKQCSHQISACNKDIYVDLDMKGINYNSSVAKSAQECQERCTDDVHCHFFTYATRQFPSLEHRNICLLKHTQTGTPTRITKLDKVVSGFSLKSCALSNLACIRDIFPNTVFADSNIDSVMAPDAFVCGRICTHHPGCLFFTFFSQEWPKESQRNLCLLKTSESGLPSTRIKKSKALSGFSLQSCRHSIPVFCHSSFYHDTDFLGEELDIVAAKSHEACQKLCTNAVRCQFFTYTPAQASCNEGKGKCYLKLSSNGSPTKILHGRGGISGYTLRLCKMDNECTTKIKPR
# Chain of Coagulation factor XI (Homo sapiens) (P03951 388-625 limits assumed): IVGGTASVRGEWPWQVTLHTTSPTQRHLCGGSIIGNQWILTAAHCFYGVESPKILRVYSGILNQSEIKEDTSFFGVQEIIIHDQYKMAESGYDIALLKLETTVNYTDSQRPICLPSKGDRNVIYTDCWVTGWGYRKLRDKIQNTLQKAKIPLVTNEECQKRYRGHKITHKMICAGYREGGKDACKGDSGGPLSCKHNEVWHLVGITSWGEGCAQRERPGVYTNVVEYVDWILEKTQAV
row,SMILES,inhibition
1,COC(=O)c1ccc(/C=N\n2c(C)nnc2C)cc1,-10.4%
2,COc1ccc(CCNC(=O)CSc2nc(-c3ccc(OC)c(OC)c3)ccc2C#N)cc1,-0.12%
3,O=C(Nc1cccc(O)c1)c1ccc(C(=O)c2ccccc2)o1,4.5%
4,Cc1ccc(S(=O)(=O)N2CCN(CC(=O)N/N=C/c3cc([N+](=O)[O-])ccc3Cl)CC2)cc1,3.33%
5,CC(NC(=S)NNS(=O)(=O)c1ccc(C(C)(C)C)cc1)c1ccccc1 (configuration not stated),-2.57%
6,NS(=O)(=O)c1ccc(CCNC(=O)NC2CCCCC2)cc1,3.22%
7,COc1ccc(/C=N/n2c(C)cc(C)cc2=O)cc1,44.1% (active)
8,COC(=O)Cc1[nH]n(-c2nc3ccccc3s2)c(=O)c1C(C)=Nc1ccc(OC)cc1,2.75%
9,Cc1cccc(Cn2cnc3c(N)c(C)c(C)cc32)c1,-1.66%
10,O=C(CC(NC(=O)c1ccccc1)c1ccccc1)Nc1ccc(F)c(F)c1 (configuration not stated),-2.03%
11,Cc1c(Cl)cccc1NC(=O)Nc1ccc(C(=O)N2CCCC2)cc1,18.9%
12,O=C(Nc1cccc(CCc2ccccn2)c1)c1ccc(Cl)cc1,14.3%
13,O=C(Cc1ccccc1)Nc1c(C(=O)N2CCCCCC2)cnn1-c1ccccc1,-2.02%
14,Cc1noc(C)c1S(=O)(=O)N1CCCC(C(=O)Nc2nccs2)C1 (configuration not stated),1.07%
15,Cc1nc(N2CCOCC2)sc1C(=O)NN,-11.6%
16,O=C(CCl)Nc1ccc(Sc2ccc(NC(=O)CCl)cc2)cc1,-1.76%
17,CCC(C(=O)Nc1ccc2c(c1)OCCO2)c1ccccc1 (configuration not stated),-1.53%
18,Cc1nnc(NCCO)c2ccccc12,6.13%
19,CCc1nc(C)cn1S(=O)(=O)c1cc([N+](=O)[O-])ccc1Cl,-5.64%
20,Cc1ccc(C(=O)NNC(=O)OC(C)(C)C)c(Cl)c1,8.12%
21,CCOC(=O)c1ccc(NC(=O)Cn2cnc3cc(C)c(C)cc32)cc1,-1.09%

row,SMILES,inhibition
1,CC(=O)NCC(=O)N1CCCC(C(=O)c2ccc3c4c(cccc24)CC3)C1 (configuration not stated),-4.06%
2,COc1cccc(N2C(=O)CC(N3CCc4ccccc4C3)C2=O)c1 (configuration not stated),-2.99%
3,Cc1cc(-c2csc(N)n2)c(C)n1-c1ccccc1,2.06%
4,Cc1cccc(N(C(=O)Cc2cccs2)C(C(=O)NCc2ccco2)c2ccncc2)c1 (configuration not stated),-1.59%
5,CC(C)Cc1nnc(NC(=O)CCC(=O)Nc2ccc3cn[nH]c3c2)s1,5.73%
6,O=C(N/N=C/c1cc2c(cc1Br)OCO2)C1COc2ccccc2O1 (configuration not stated),-10.7%
7,Cc1ccc(NCc2n[nH]c(=S)n2-c2ccccc2)cc1Cl,0.9%
8,O=C(NCc1cccs1)c1cc(-c2ccccn2)nc2ccc(Br)cc12,-1.15%
9,Cc1ccc(NC(=O)NC(=O)CSc2nnc(-c3ccc(OC(F)F)cc3)n2N)c(C)c1,3.67%
10,N#Cc1ccccc1NC(=O)COc1c(Br)cc(Br)c2cccnc12,0.52%
11,COc1ccc(OCC(=O)N2CCN(C(=O)c3cccs3)CC2)cc1,-3.87%
12,NC(=O)C1=C[C@@H](c2csc3ccccc23)C[C@@H](OCc2ccc(CO)cc2)O1,-0.4%
13,COc1cc(/C=C2/C(=O)ON=C2C)ccc1OCc1cccc(F)c1,-3.35%
14,CN1CCc2ccccc2C1Cc1ccccc1NC(=O)c1sc2ccccc2c1Cl (configuration not stated),2.33%
15,Cc1cccc2c1N(CCOc1ccccc1)C(=O)C2=O,1.94%
16,COc1ccc(CN(C(=O)c2cccs2)c2nccs2)cc1OC,0.51%
17,Cn1c(SCC(=O)N2CCOCC2)nnc1-c1ccc2ncccc2c1,4.39%
18,O=C(NCc1cccnc1)Nc1cccc(NC(=O)NCc2cccnc2)c1F,-0.25%
19,CCOC(=O)C1CCN(C(=O)Nc2cccc(OC)c2)CC1,-1.56%
20,COc1ccc(OC)c(Cc2nnc(CCC(=O)NC3CCCC3)o2)c1,4.91%
21,CC(C)c1nc(SCC(=O)NC(=O)NC(C)(C)C)n[nH]1,1.78%

row,SMILES,inhibition
1,CCOc1ccc(S(=O)(=O)Nc2nccs2)cc1,0.82%
2,O=S(=O)(NC(=S)Nc1ccccc1)c1ccc(F)cc1,4.03%
3,CCOC(=O)c1nn(-c2ccccc2F)c2nc(Nc3ccccc3)cc(=O)n12,-3.73%
4,Nc1[nH]c(=S)nc2nc(-c3ccccc3)c(-c3ccccc3)nc12,4.09%
5,C/C(Cc1ccccc1)=N\NC(=O)CNC(=O)c1cccc(Br)c1,9.13%
6,C/C(Cc1ccccc1)=N\NC(=O)CNC(=O)c1ccc2c(c1)OCCO2,-2.1%
7,CN(C)CC(C)(C)CNC(=O)c1cc(Br)cc(Br)c1O,-3.11%
8,CCOC(=O)CSC1=N/C(=C/c2ccc(-n3cncn3)cc2)C(=O)N1C(C)=O,3.79%
9,CCC1SC(CC)C(=O)N(CC(=O)NC2CCCCC2)C1=O (configuration not stated),26%
10,CC(C)(C)NC(=O)C(=O)NN=C1CCCCCCC1,-1.87%
11,CCOc1ccc(/C=C2\SC(=S)N(NC(=O)c3ccncc3)C2=O)cc1OC,6.9%
12,CN(c1ccccn1)c1ncnc2[nH]ncc12,-2.65%
13,N#C/C(=C/c1cccc([N+](=O)[O-])c1)c1nnc2n1CCCCC2,0.95%
14,CCOc1cc(CO)ccc1OCC(=O)N1CCCCC1,40.9% (active)
15,C=CCN(C(=O)Nc1ccc2c(c1)nc(C)n2C)c1ccccc1,26.2%
16,Cn1cnc(S(=O)(=O)Nc2ccc3c(c2)OCCO3)c1,3.26%
17,COCCn1c(N)c(N(Cc2ccccc2)C(=O)C2CCCCC2)c(=O)[nH]c1=O,-2.52%
18,CN(CC(=O)Nc1ccc(F)cc1)CC(=O)Nc1ccc(Cl)c(S(=O)(=O)N2CCOCC2)c1,0.07%
19,Cc1cccc(Oc2c([N+](=O)[O-])c(=O)n(C)c3ccccc23)c1,-4.16%
20,Cc1c(Br)ccc(NC(=O)COc2ccccc2C(N)=O)c1C,3.29%
